The list is not random: actives were taken first. Their share in the collection is about 7.4%.
Rab9 prom act = activates the Rab9 promoter; Huh7 Rab9 promoter-luciferase reporter, luminescence, 24 h; Potency, µM (top dose mostly 9.22 µM), for inactives: top-dose activation, negative = inhibition, hits mostly activators; 2.8% of 320,000 active; AID 485297; further: % of control where 0% means no effect; nearly all actives have a fitted effect of over 60% in size
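Stable Rab9-luc Huh7, 1500 cells/well, 2 h settle; cmpd in DMSO, 24 h, 37 °C/5% CO2; luciferase reagent 10 min RT; luminescence.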
FLuc modulator = inhibits or activates purified firefly luciferase, miR-21 counter-screen; P08659; purified FLuc, Km substrates, luminescence inhibition; Potency, µM (series often up to 57.5 µM), inactives show at the top dose activity change, negative = inhibition, hits mostly inhibitors; 6.9% of 360,000 active;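 further: plate controls were vehicle for no effect and reference inhibitor for full effect; nearly all actives have a fitted effect of over 55% in size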
Target sequence (P08659 whole entry, looked up): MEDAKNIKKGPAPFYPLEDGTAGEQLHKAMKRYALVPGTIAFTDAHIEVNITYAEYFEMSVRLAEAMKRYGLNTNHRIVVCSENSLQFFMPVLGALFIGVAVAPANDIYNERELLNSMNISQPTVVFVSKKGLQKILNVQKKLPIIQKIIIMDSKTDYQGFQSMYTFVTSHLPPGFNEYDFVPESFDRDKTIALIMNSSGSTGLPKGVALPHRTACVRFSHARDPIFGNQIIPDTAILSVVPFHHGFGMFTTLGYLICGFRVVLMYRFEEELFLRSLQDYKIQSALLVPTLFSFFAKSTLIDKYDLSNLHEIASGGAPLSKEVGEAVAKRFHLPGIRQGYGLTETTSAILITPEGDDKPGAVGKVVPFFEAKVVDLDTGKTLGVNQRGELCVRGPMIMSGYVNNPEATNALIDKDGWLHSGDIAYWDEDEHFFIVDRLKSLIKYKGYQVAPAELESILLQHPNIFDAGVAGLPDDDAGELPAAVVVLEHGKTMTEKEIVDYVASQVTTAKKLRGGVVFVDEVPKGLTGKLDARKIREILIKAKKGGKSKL
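Purified P. pyralis luciferase, 10 nM final, with Km-level 10 uM D-luciferin and 10 uM ATP in 50 mM Tris acetate pH 7.5, 10 mM Mg acetate, 0.01% Tween-20, 0.05% BSA; 6-point qHTS titration about 60 µM downward; luminescence read.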
ELG1 genotoxic = induces genotoxicity in HEK293T cells with luciferase-tagged ELG1; HEK293T ELG1-luciferase reporter, luminescence, 16 h; Potency, µM (top dose mostly 46 µM), for inactives: at the highest dose activity change, positive = activation, usual class: activators; 1.3% of 330,000 active; AID 504466; further: % of control where 0% means no effect; nearly all actives have a fitted effect of over 60% in size
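Step 1: seed 2,000 HEK293T ELG1-luciferase cells per well. Step 2: add compound or DMSO, incubate 16 hr at 37 °C. Step 3: ONE-Glo, 30 min at room temperature, read luminescence.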
NPC1 promoter act = activators of NPC1 promoter; AID 485313; Huh7 NPC1 promoter luciferase reporter, 24 h; Potency, µM (doses to about 9.22 µM), for the others: top-dose activation, actives largely listed as activators; 2.4% of 320,000 active; further: % of control where 0% means no effect; nearly all actives have a fitted effect of over 60% in size
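Compounds in DMSO were transferred onto Huh7 NPC1-luciferase reporter cells pre-incubated 2 h; after 24 h at 37 °C, Amplite reagent was dispensed and luminescence recorded 10 min later.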
SMN2 splice enh = SMN2 splice variant enhancement. 2.8% of 210,000 active. HEK293 SMN2-luciferase splicing reporter, luminescence, 30-36 h. Potency, µM (series often up to 46.1 µM), for inactives: top-dose activity change, positive = activation, most hits filed as activators; further: % of control where 0% means no effect; nearly all actives have a fitted effect of over 55% in size
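HEK293 cells carry an SMN2 minigene-luciferase reporter in which exon 7 inclusion puts luciferase in frame. Cells were seeded at 2000 cells/well, attached for 10-12 hours, then exposed to compounds for 30-36 hours at 37C before ONE-Glo luminescence.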
* hit, by the source's call; ? = inconclusive; · = not tested or not shown; [ ] = dose if it differs, or a comment. The call rests on the fitted dose curve; in most records, active means well fitted curve in the direction sought with a large enough effect; inconclusive means small, poorly fitted or top-dose-only effect, or another doubt; inactive means no such curve, though single readings can be large; an effect the other way counts as inactive or inconclusive. Potency means the concentration at half of the fitted maximal effect.

SMILES	Rab9 prom act	FLuc modulator	ELG1 genotoxic	NPC1 promoter act	SMN2 splice enh
COCCNC(=O)CSc1nnc(NC(=O)Nc2ccc(C)cc2)s1	·	12µM*	·	·	·
C/C(=C\C(=O)c1ccc(C)cc1)Nc1ccc(N2CCOCC2)cc1	14%	-1%	0%	0%	9%
CCOc1ccc(-c2cccc(NS(=O)(=O)c3ccc(Cl)s3)c2)nn1	·	15µM*	·	·	·
O=C(O)c1ccc2c(c1)C(=O)N([C@@H](Cc1ccc(O)cc1)C(=O)O)C2=O	-1%	0%	·	-1%	·
CC(=O)Nc1ccc(S(=O)(=O)NCCc2cn3ccsc3n2)cc1	·	-6%	·	·	·
O=C(O)c1ccccc1SCc1cn2cc(Br)ccc2n1	?	9.5µM*	?	?	?
CCN1CCN(C(=O)/C(C#N)=C/c2ccc(OC(F)F)cc2)CC1	2%	-1%	0%	-1%	0%
Cc1ccc(C(=O)CNc2cccc(Cl)c2)cc1	?	2.7µM*	?	10%	3%
O=C(NCc1ccc(F)cc1F)Nc1cnccc1C(F)(F)F	0%	0%	-13%	-3%	·
Cc1cc(C(=O)Nc2ccc(Cl)cc2)n(-c2ccccc2)n1	1%	-20%	5%	1%	·
CC1CCN(C(=O)Cn2cc(SCc3ccccc3)c3ccccc32)CC1	·	-11%	·	·	·
CC1CC(C)CN(CCCNC(=O)c2ccc3nc(N4CCCCC4)sc3c2)C1 (stereo unspecified)	?	-12%	?	0.45µM*	·
COc1ccc(/C(C)=N/NC(=O)CNC(=O)Cc2ccccc2)c(OC)c1	-8%	-1%	0%	7%	·
COc1ccc(OC)c(N)c1	18%	1%	-1%	-3%	-7%
COc1nc(C)ccc1-c1noc(-c2ccco2)n1	1.3µM*	3.8µM*	?	1.4µM*	5.6µM*
N#CCCCSc1ncccc1-c1nc2ccccc2[nH]1	?	?	15%	?	-7%
Cc1cccc(NC(=O)CN(c2ccc(C(C)C)cc2)S(=O)(=O)c2c(C)nn(C)c2C)n1	-2%	0%	-12%	-2%	-3%
NS(=O)(=O)c1ccc(N/N=C/c2ccc3c(c2)OCO3)c([N+](=O)[O-])c1	3%	-5%	5%	2%	-2%
Cc1ccc(Nc2nc(N)nc(CSc3ncccn3)n2)cc1	2µM*	12µM*	?	2.2µM*	13µM*
COC(=O)c1c(NC(=O)c2ccc([N+](=O)[O-])o2)sc2c1CCN(C(C)C)C2	-2%	-1%	6%	-22%	·
O=C(Nc1ccccc1F)c1ccc(O)c2ncccc12	-39%	-1%	·	-38%	·
CC(C)(C)C1CCc2sc(C(=O)NNC(=O)CCl)cc2C1 (stereo unspecified)	-45%	4.8µM*	?	-42%	-18%
O=C(Nc1ccc([N+](=O)[O-])cc1)C(=O)Nc1cccc(C(=O)O)c1	?	0.019µM*	?	?	·
CCOc1ccc(/C=N/NC(=O)c2cc3c(OC)cc(OC)cc3[nH]2)cc1OC	-2%	15µM*	-9%	-2%	·
COc1cc(SC)ccc1C(=O)Nc1ccc2c(c1)OCO2	1.6µM*	1.3µM*	2.6µM*	0.89µM*	11µM*
SMILES	Rab9 prom act	FLuc modulator	ELG1 genotoxic	NPC1 promoter act	SMN2 splice enh
Cc1c(C(=O)N2c3ccccc3CC2C)oc2ccccc12 (stereo unspecified)	2.8µM*	4.8µM*	?	24%	·
CCCCc1cc(=O)oc2cc(O)ccc12	20%	-7%	-3%	0%	1%
COCCNC(=O)c1cn(CCOC)c(=O)c2c1c1ccccc1n2C	-2%	0%	-1%	-1%	·
O=C1C(c2ccncc2)=C(O)c2ccccc21	4.5µM*	2.1µM*	?	0.71µM*	3.2µM*
COc1ccc(-c2cc(C(=O)NC3CCCC3)no2)cc1	1.8µM*	2.1µM*	3.7µM*	0.79µM*	·
CC(C)(C)NCc1cccn1-c1sc2c(c1C#N)CCCC2	0%	2%	-5%	0%	-16%
CSCCC(NS(=O)(=O)c1ccccc1F)C(=O)Nc1ccncc1 (stereo unspecified)	-5%	7%	3%	1%	·
CCOc1cccc(C(=O)Nc2c(C(=O)c3ccc(OC)cc3)oc3ccccc23)c1	·	2%	·	·	1%
CCOc1cc(C2NN=C(c3ccc(C)cc3)S2)ccc1O (stereo unspecified)	3.5µM*	5.4µM*	?	3.2µM*	16µM*
Cc1cc(C)c2nc(N3CCCC(C(=O)NCCN4CCOCC4)C3)sc2c1 (stereo unspecified)	9%	13µM*	?	?	16µM*
COC(=O)[C@@H](c1ccccc1)N(C)S(=O)(=O)c1cccc(S(=O)(=O)N(C)[C@@H](C(=O)OC)c2ccccc2)c1	-16%	1%	-1%	-14%	·
CCCC1CCc2c(sc(NC(=O)c3cccs3)c2C(N)=O)C1 (stereo unspecified)	?	3.4µM*	5%	?	4%
CCOC(=O)N1CCN(C(=O)CSc2ccc(-c3ccc(OC)c(OC)c3)nn2)CC1	5%	17µM*	-14%	2%	2%
COC(=O)c1cc2c(s1)CS(=O)C2 (stereo unspecified)	4µM*	13µM*	?	2.5µM*	?
O=C(NCc1cn(-c2ccccc2)nc1-c1ccc(F)cc1)c1cccc([N+](=O)[O-])c1	-1%	?	-1%	-2%	5%
Cc1ccc(C(=O)Cn2nnc(-c3ccccc3)n2)cc1	20%	19µM*	-1%	2%	·
CC(NC(=O)c1ccc2c(c1)OCO2)C(c1cccs1)N1CCN(c2ccccc2)CC1 (stereo unspecified)	-1%	-8%	-9%	3%	·
Cc1ccc(C(=O)C(C(=O)/C=C/c2ccccc2)=C2SCCCS2)cc1	-17%	-8%	-12%	-13%	-81%
Cc1ccc(N=C2NC(=O)CC(C(=O)Nc3cc(C(F)(F)F)ccc3Cl)S2)cc1 (stereo unspecified)	·	0%	·	·	-8%
CC(=O)Oc1ccc(-c2nc(-c3cccnc3)no2)cc1	?	6µM*	5.8µM*	3.5µM*	?
CC(C)=C(NC(=O)c1ccccc1)C(=O)Nc1cccc(C)c1	3%	3%	4%	1%	·
O=C(NCCCN1CCN(c2ccccc2F)CC1)C1CCC(=O)N1C1CCCC1 (stereo unspecified)	-6%	3%	0%	0%	-4%
NS(=O)(=O)c1ccc(NNC(=O)c2ccccc2)cc1	-3%	1%	0%	-3%	·
CC(C)NC(=O)c1[nH]nc2c1CCc1ccccc1-2	3.5µM*	19µM*	?	?	·
CSCCC(NS(=O)(=O)c1ccc(C)c(C(=O)O)c1)C(=O)O (stereo unspecified)	-1%	-12%	0%	-12%	9%
Cc1ccc(-n2nc(C)c3nc(CCC(=O)Nc4ccc(F)cc4)c(=O)n(C)c32)cc1	·	-2%	·	·	·
O=S(=O)(c1ccccc1)n1nc(-c2ccc(Cl)cc2)nc1NCc1ccccc1	·	2%	·	·	19%

High-throughput results (PubChem)
